MPTP block: permeability transition pore inhibition; isolated mouse mitochondria, Ca2+ swelling absorbance, 30 min; inhibition, % at 10 µM; 360,000 tested, 1.4% active;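 active = inhibition of 50% or more, scaled per plate between neutral and stimulator controls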
rCAG RNA binder: binds r(CAG) RNA repeats. AID 651821. r(CAG) RNA repeat, TO-PRO-1 dye displacement fluorescence. inhibition, % at 3 µM. 370,000 tested, 1.3% active;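 active = inhibition above the plate cutoff, the mean of all test compounds on that plate plus 3 SD, cut at about 35% in these data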;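 note: higher means more dye released from RNA so lower well fluorescence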
proKLK7 act: activates the human kallikrein-7 zymogen; P49862; purified proKLK7, EDANS-DABCYL substrate fluorescence; 100% is mature enzyme control, 0% vehicle; activation, % at 7 µM; 370,000 tested, 0.9% active; AID 652039;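 active = activation above the mean of all tested compounds plus 3 SD, computed per campaign excluding outliers beyond control limits, cut at about 13% in these data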
Target sequence (P49862 whole entry, looked up): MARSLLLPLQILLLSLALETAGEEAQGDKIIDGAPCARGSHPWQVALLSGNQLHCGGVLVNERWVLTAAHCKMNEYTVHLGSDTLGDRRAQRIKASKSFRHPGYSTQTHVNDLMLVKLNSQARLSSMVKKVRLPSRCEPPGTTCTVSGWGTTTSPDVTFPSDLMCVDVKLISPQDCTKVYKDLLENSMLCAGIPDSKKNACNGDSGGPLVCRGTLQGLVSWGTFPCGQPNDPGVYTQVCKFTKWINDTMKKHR
ADAM17 inh: inhibits human ADAM17; 370,000 tested, 0.83% active; P78536; recombinant ADAM17, EDANS/DABCYL FRET peptide cleavage; inhibition, % at 6.95 µM;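 active = inhibition above the mean of compounds lying between control limits plus 3 SD, set per campaign, cut at about 8.5% in these data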
Pemphigus Ab inh: human desmoglein-3 autoantibody binding inhibition. DSG3-coupled beads, scFv-anti-DSG3-GFP binding, flow cytometry; stronger effect = lower value. binding (percent of control), % at 10 µM. 310,000 tested, 0.48% active. AID 588358;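 active = binding more than 3 SD below its plate's average and above zero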;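 note: hits lower antibody fragment binding to DSG3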
ADAM10 inh: inhibits human ADAM10. O14672. recombinant ADAM10, EDANS/DABCYL FRET peptide cleavage, 3 h. inhibition, % at 7 µM. 370,000 tested, 0.62% active;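 active = inhibition above a per-campaign cutoff equal to the mean of compounds falling between control-based bounds plus 3 SD, cut at about 20% in these data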
KLK7 act conf: proKLK7 activation, confirmation | purified proKLK7, EDANS-DABCYL substrate fluorescence; scaled: vehicle 0, mature enzyme 100 | activation, % at 7 µM | 3,200 tested, 68% active | shares compounds with proKLK7 act;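 active = activation, as change over the incubation, above the mean of all tested compounds plus 3 SD, cut at about 13% in these data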
EDANS interfere: counter-screen for kallikrein-7 activators: EDANS-DABCYL optical interference | EDANS-DABCYL substrate fluorescence interference, no enzyme, 4 h; solvent 0%, active enzyme control 100% | shares compounds with proKLK7 act | 3,200 tested, 80% active | activation, % at 7 µM;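 active = activation above the all-compound mean plus 3 SD, ignoring values outside control-based bounds, cut at about 4.8% in these data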;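 note: value is the 4 h activation minus the activation read at time zero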
Numbers stand for hits; – = inactive; · = no result given. An excerpt weighted towards active compounds, which were near 4.7% of everything screened.

SMILES	MPTP block	rCAG RNA binder	proKLK7 act	ADAM17 inh	Pemphigus Ab inh	ADAM10 inh	KLK7 act conf	EDANS interfere
CCOC(=O)[C@]12CCCC=C1N(Cc1ccc(OC)cc1)C(=O)[C@@H]2CC(=O)NCCc1ccccc1OC	·	–	–	–	·	–	·	·
CCN1C(=O)c2cccc3c(S(=O)(=O)NCCCN4CCOCC4)ccc1c23	–	–	51	–	·	–	44	43
CC(=O)Nc1ccc2nc(-c3ccncc3)[nH]c2c1	–	–	21.7	–	–	–	17.0	21.4
Cc1cccc(S(=O)(=O)NC(=O)C2(C)CCN2C(=O)Cc2cc(F)ccc2F)c1 (stereo not given)	–	–	–	–	·	–	·	·
Cc1ccccc1N1C(=O)c2cccc3c(N(C)CCO)ccc(c23)C1=O	–	–	13.3	–	–	–	–	10.2
CN(C)c1ccc(C=NCC2COc3ccccc3O2)cc1 (stereo not given)	–	–	–	–	–	–	·	·
COc1ccc(OC)c(/C=C/C(=O)N2C(=O)c3cccc(N)c3C2=O)c1	–	–	44.2	–	–	–	654.5	689.4
C[C@H]1CN([C@@H](C)CO)C(=O)CCCn2nncc2CO[C@H]1CN(C)C(=O)Nc1cccc2ccccc12	–	–	–	–	·	–	·	·
O=C(Nc1ccc(S(=O)(=O)Nc2cnc3ccccc3n2)cc1)c1ccc(F)cc1	–	–	–	–	–	–	·	·
CC1COc2c(N3CCN(C)CC3)c(F)cc3c(=O)c(C(=O)O)cn1c23 (stereo not given)	·	–	160	–	–	–	32	34
Cc1cc(NC(=O)COC(=O)c2ccccc2NCCO)no1	–	–	33.7	–	–	–	26.8	23.8
O=C(Nc1ccc(F)cc1)OCCN1C(=O)CCC12CCC(c1ccccc1)CC2 (stereo not given)	·	–	–	–	·	–	·	·
O=C(Nc1ccc(Cl)c(Cl)c1)c1ccccc1	–	–	–	–	–	–	·	·
CCOC(=O)CC(=O)Nc1cc2ccc(OC)c(OC)c2cc1C(=O)OCC	–	–	15.6	–	–	–	–	–
CNC(=O)c1cc2c(cn1)[nH]c1ccccc12	–	–	32	–	–	–	–	4.4
O=C1C=C(c2cc(F)ccc2F)C[C@@H](c2ccc(F)cc2)C1	–	–	–	–	–	–	·	·
COc1cc2c(cc1OC)CN(C(=O)Cc1ccccc1)CC2	–	–	–	–	–	–	·	·
CC(=O)Nc1cccc(Nc2cnccn2)c1	–	–	–	–	·	–	·	·
CCCC(=O)OC[C@H]1CN(C2CCCC2)S(=O)(=O)c2c(Oc3ccc(C(C)(C)C)cc3)cccc2O1	·	–	–	–	·	–	·	·
CCOc1ccc(NC(=O)COC(=O)c2c[nH]c3ccccc23)cc1	–	–	–	–	–	–	·	·
COc1ccccc1CCn1cnc(-c2cccc(Br)c2)c1C(C)C	·	–	–	–	·	–	·	·
C[C@H](CO)N1C[C@H](C)[C@@H](CN(C)S(=O)(=O)c2ccccc2)Oc2ccc(NS(=O)(=O)c3cccs3)cc2C1=O	–	–	–	–	–	–	·	·
Cc1csc2c(N3CCN(C(=O)NC(C)(C)C)CC3)ncnc12	–	–	–	–	–	–	·	·
Cc1oc2c(C)c(O)ccc2c(=O)c1N1C(=O)c2ccccc2C1=O	–	–	69	–	–	–	99	103
Cc1cccc(C(=O)Nc2ccc(NC(=O)c3ccccc3)cc2)c1	–	–	–	–	–	–	·	·
COC(=O)C1=C(C)N(C)C(=NCc2ccccc2)NC1c1ccccc1 (stereo not given)	·	–	–	–	·	–	·	·
CN(C(=O)c1ccncc1)c1nnc(-c2ccccn2)s1	–	–	64	–	–	–	88	81
CCN(CC(=O)Nc1c(F)cccc1F)C(=O)c1cc(-c2cccs2)nn1-c1ccccc1	–	–	–	–	–	–	·	·
CCN(CC)C(=O)c1cc2c(=O)n3cccc(C)c3nc2n1C	–	–	22	–	–	–	15	21
COc1cc2c(cc1OC)CN(CC(=O)Nc1ccc(C#N)cc1)CC2	–	–	17	–	–	–	–	–

Compound activity from PubChem BioAssay.
